Compounds without any hit were thinned out: in the full panel of roughly 83,000, 20% have a hit.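 48-hour exposure, single concentration, 96-well plates; percent growth endpoint where 0 means no net growth. Active: below 10.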 The source made the active and inactive calls.
Tests used:
Experiment in all cases: NCI-60 one-dose screen, 48 h (100 = growth as untreated, 0 = no growth, -100 = all killed)
Conditions in all cases: 10 µM unless noted
BT-549 breast = system: BT-549 breast
MDA-MB-435 melanoma = system: MDA-MB-435 melanoma
SW-620 colon = system: SW-620 colon
MCF7 breast = system: MCF7 breast
HCT-116 colon = system: HCT-116 colon
HCC-2998 colon = system: HCC-2998 colon
KM12 colon = system: KM12 colon

Measured: growth

CC(=O)Nc1ccc(C(=O)/C=C/c2ccc(N(C)C)cc2)cc1
inactive: BT-549 breast 101% | MDA-MB-435 melanoma 98.1% | SW-620 colon 110% | MCF7 breast 78.3% | HCT-116 colon 102% | HCC-2998 colon 102% | KM12 colon 97.7%

COc1cc2c(c(OC)c1OC)C(=O)CC(c1cccc(C(=O)Nc3cccc(Br)c3)c1)O2 (centres undefined)
inactive: BT-549 breast 63% | MDA-MB-435 melanoma 69.3% | SW-620 colon 95.4% | MCF7 breast 68.3% | HCT-116 colon 58.1% | HCC-2998 colon 112% | KM12 colon 71.2%

CC(=O)OC1/C=C\CC/C=C\C1 (centres undefined)
inactive: BT-549 breast 110% | MDA-MB-435 melanoma 103% | SW-620 colon 101% | MCF7 breast 106% | HCT-116 colon 107% | HCC-2998 colon 129% | KM12 colon 103%

O=C1/C(=N\c2cc(=O)[nH]n2S(=O)(=O)c2ccccc2)Nc2ccccc21
inactive: BT-549 breast 106% | MDA-MB-435 melanoma 108% | SW-620 colon 99.3% | MCF7 breast 96.5% | HCT-116 colon 99.3% | HCC-2998 colon 104% | KM12 colon 99.4%

Clc1ccc(N/N=C(\c2ccccc2)c2ccccn2)nc1
active: MCF7 breast 3.62% | HCT-116 colon 2.71%
inactive: BT-549 breast 16.7% | MDA-MB-435 melanoma 26.6% | SW-620 colon 27.2% | HCC-2998 colon 35.9% | KM12 colon 21.7%

COC(=O)c1ccc2[nH]c(O)c(C(=Nc3ccc(N(C)C(=O)CN4CCN(C)CC4)cc3)c3ccc(N)cc3)c2c1
inactive: MDA-MB-435 melanoma 90.6% | SW-620 colon 70.3% | MCF7 breast 40.7% | HCT-116 colon 41.4% | HCC-2998 colon 108% | KM12 colon 18.4%

COC(=O)c1ccc2[nH]c(O)c(C(=Nc3ccc(N(C)C(=O)CN4CCN(C)CC4)cc3)c3cccc(OC)c3)c2c1
active: SW-620 colon 2.03% | MCF7 breast 6.86% | HCT-116 colon -5.68% | KM12 colon 4.88%
inactive: MDA-MB-435 melanoma 31.8% | HCC-2998 colon 20.3%

Cc1ccc(C(=O)Nc2ccc(CN3CCN(C)CC3)c(C(F)(F)F)c2)cc1C#Cc1cnc(N)c2ccc(F)cc12
active: BT-549 breast -95.9% | MDA-MB-435 melanoma -93.2% | MCF7 breast -79.7% | HCT-116 colon -96.5% | HCC-2998 colon -78.5% | KM12 colon -76.9%

c1ccc(Nc2ncc3c(n2)-c2cccn2CC3)cc1
inactive: BT-549 breast 102% | MDA-MB-435 melanoma 105% | SW-620 colon 102% | HCT-116 colon 92% | HCC-2998 colon 47.5% | KM12 colon 27.9%

COc1cccc(-c2cc(-c3cc4ccccc4oc3=O)nc(N)n2)c1
inactive: MDA-MB-435 melanoma 119% | SW-620 colon 103% | MCF7 breast 70% | HCT-116 colon 95.1% | KM12 colon 95.4%

C=C(C)[C@@H]1CC[C@]2(COC(=O)c3ccccc3C(=O)O)CC[C@]3(C)[C@H](CC[C@@H]4[C@@]5(C)CCCNC(C)(C)[C@@H]5CC[C@]43C)[C@@H]12
inactive: BT-549 breast 72.6% | MDA-MB-435 melanoma 60.9% | SW-620 colon 70.5% | HCT-116 colon 32.2% | HCC-2998 colon 72.1% | KM12 colon 51.9%

COc1ccc2c(N)ncc(C#Cc3cc(C(=O)Nc4ccc(CN5CCN(C)CC5)c(C(F)(F)F)c4)cnc3C)c2c1
active: MDA-MB-435 melanoma -56.7% | MCF7 breast -49.2% | HCT-116 colon -75.8% | KM12 colon -49.1%
inactive: BT-549 breast 46% | HCC-2998 colon 19.3%

Cc1cc2cn3c4ccc(O)cc4[nH]c(=O)c3c2cc1C
inactive: HCC-2998 colon 24.1%
active: MDA-MB-435 melanoma 0.693% | SW-620 colon -100% | MCF7 breast -57.2% | HCT-116 colon -100% | KM12 colon -36.9%

Cc1ccc(C(=O)Nc2ccc(CN3CCN(C)CC3)c(C(F)(F)F)c2)cc1C#Cc1cncc2ncccc12
active: BT-549 breast -82.3% | MDA-MB-435 melanoma -93.3% | SW-620 colon -66.6% | MCF7 breast -65.4% | HCT-116 colon -84.7% | KM12 colon -81.6%
inactive: HCC-2998 colon 34.8%

CC(C)OC(=O)[C@H](C)N[P@@](=O)(OC[C@@]1(C)O[C@@H](n2cc(F)c(N)nc2=O)C[C@@H]1O[P@](=O)(N[C@@H](C)C(=O)OC(C)C)Oc1ccccc1)Oc1ccccc1
inactive: MDA-MB-435 melanoma 86.6% | SW-620 colon 61.1% | MCF7 breast 50.3% | HCC-2998 colon 46.7% | KM12 colon 76%

c1ccc(C(=NNc2nc3ccccc3o2)c2ccccn2)nc1
active: HCT-116 colon 4.99%
inactive: BT-549 breast 18.7% | MDA-MB-435 melanoma 25.2% | SW-620 colon 29.7% | HCC-2998 colon 44.3% | KM12 colon 24.6%

COC(c1ccccc1)C(Br)C(=O)c1ccccc1 (centres undefined)
inactive: BT-549 breast 92.4% | MDA-MB-435 melanoma 96.3% | SW-620 colon 125% | MCF7 breast 98.5% | HCT-116 colon 87.7% | KM12 colon 114%

Cc1nc2c(nnn2-c2ccccc2)c2nc(-c3ccccc3)oc(=O)c12
inactive: BT-549 breast 105% | MDA-MB-435 melanoma 111% | MCF7 breast 92.3% | HCT-116 colon 101% | HCC-2998 colon 116% | KM12 colon 118%

CC(=O)OCC1O[C@@H](OC(C)=O)[C@@H](NC(=O)NS(=O)(=O)c2ccccc2)C(OC(C)=O)[C@@H]1OC(C)=O (some centres undefined)
inactive: BT-549 breast 102% | MDA-MB-435 melanoma 105% | SW-620 colon 111% | HCT-116 colon 108% | HCC-2998 colon 113% | KM12 colon 105%

O=C1C(=O)c2ccccc2C(O)=C1CCCc1ccc(Oc2ccccc2)cc1
inactive: BT-549 breast 60.9% | MDA-MB-435 melanoma 45.4% | MCF7 breast 83.3% | HCT-116 colon 22.1% | HCC-2998 colon 103% | KM12 colon 67.3%

COc1cc2cn3c4ccc(O)cc4[nH]c(=O)c3c2cc1OC
inactive: SW-620 colon 16.8% | HCC-2998 colon 13.1%
active: MDA-MB-435 melanoma 9.28% | MCF7 breast -77.9% | HCT-116 colon -100% | KM12 colon -2.22%

C/C=C(/C)C(=O)OC1C=C(CO)C(=O)C(OC(=O)C2(C)OC2C)C1C(C)C (centres undefined)
active: BT-549 breast -7.25% | MDA-MB-435 melanoma -31.8% | MCF7 breast 8.26% | HCT-116 colon -58.9% | HCC-2998 colon -87.6% | KM12 colon -56.3%

C/C=C(/C)C(=O)OC1C=C(CO)C(=O)C(OC(=O)C(C)(O)C(C)Cl)C1C(C)C (centres undefined)
active: BT-549 breast -9.98% | MDA-MB-435 melanoma -23.2% | SW-620 colon -45.7% | MCF7 breast 8.43% | HCC-2998 colon -76.3% | KM12 colon -45.1%

Cc1ncc(C(=O)Nc2ccc(CN3CCN(C)CC3)c(C(F)(F)F)c2)cc1C#Cc1cnc(NC2CC2)c2ncccc12
active: BT-549 breast -91.7% | MDA-MB-435 melanoma -86.4% | SW-620 colon -74.3% | MCF7 breast -76.8% | HCT-116 colon -90% | HCC-2998 colon -54.4% | KM12 colon -82.6%

Cc1cc2cn3c4ccc(O)cc4nc(N)c3c2cc1C
active: MDA-MB-435 melanoma -31.2% | MCF7 breast -46.8% | HCT-116 colon -100% | KM12 colon 6.3%
inactive: SW-620 colon 11%

COC(=O)c1ccc2[nH]c(O)c(C(=Nc3ccc(N(C)C(=O)CN4CCN(C)CC4)cc3)c3ccc(OC)cc3)c2c1
active: SW-620 colon 4.33% | HCT-116 colon 3.03%
inactive: BT-549 breast 22.5% | MDA-MB-435 melanoma 29.6% | MCF7 breast 23.9% | HCC-2998 colon 30.8% | KM12 colon 13.1%

O=C(Nc1cccc(Cn2c(=O)[nH]c3ccc(Oc4ncccn4)cc3c2=O)c1)c1ccc(Cl)cc1
inactive: BT-549 breast 41.6% | MDA-MB-435 melanoma 43% | SW-620 colon 71.5% | MCF7 breast 28% | HCC-2998 colon 81.7% | KM12 colon 15.3%

CN1CCN(Cc2ccc(NC(=O)c3ccc(C#Cc4c(N)ncc5ccc(F)cc45)cc3)cc2C(F)(F)F)CC1
inactive: BT-549 breast 27.7%
active: MDA-MB-435 melanoma -92% | SW-620 colon -52.5% | MCF7 breast -77.3% | HCC-2998 colon -82.9% | KM12 colon -75.5%

COC(=O)C1CC(=O)N(C(=O)Nc2ccc(Cl)cc2Cl)C1 (centres undefined)
inactive: BT-549 breast 95.9% | MDA-MB-435 melanoma 107% | SW-620 colon 105% | HCT-116 colon 98.1% | HCC-2998 colon 107% | KM12 colon 104%

O=C(Nc1cccc2[nH]c(C(F)(F)F)nc12)c1ccc(F)cc1
inactive: BT-549 breast 87.5% | MDA-MB-435 melanoma 87.2% | SW-620 colon 91.5% | MCF7 breast 83.8% | HCT-116 colon 84.4% | HCC-2998 colon 115% | KM12 colon 73.1%

COC(=O)/C=C/c1cc(O)c2oc(-c3ccc(O)c(O)c3)c(C(=O)OC)c2c1
inactive: BT-549 breast 46.6% | SW-620 colon 14.8% | HCT-116 colon 24.5% | HCC-2998 colon 47.2% | KM12 colon 13.8%
active: MDA-MB-435 melanoma -37.1%

COC(=O)c1ccc2[nH]c(O)c(C(=Nc3ccc(N(C)C(=O)CN4CCN(C)CC4)cc3)c3ccc(CCO)cc3)c2c1
inactive: BT-549 breast 20.6% | MDA-MB-435 melanoma 60.8% | SW-620 colon 27.9% | MCF7 breast 26.3% | HCC-2998 colon 53.2% | KM12 colon 18.5%

CCS(=O)(=O)OCCO[C@H]1Cc2cc3ccc(=O)oc3cc2OC1(C)C
inactive: BT-549 breast 100% | MDA-MB-435 melanoma 107% | SW-620 colon 97% | MCF7 breast 95.1% | HCC-2998 colon 109% | KM12 colon 104%

O=C(NCCNCCO)c1cc([N+](=O)[O-])cc([N+](=O)[O-])c1O
inactive: BT-549 breast 121% | MDA-MB-435 melanoma 104% | SW-620 colon 103% | MCF7 breast 102% | HCT-116 colon 103% | HCC-2998 colon 101% | KM12 colon 108%

C/C(=N\Nc1cccc(Cl)n1)c1ccccn1
inactive: BT-549 breast 22.9% | MDA-MB-435 melanoma 31.3% | SW-620 colon 32.5% | MCF7 breast 10.1% | HCT-116 colon 10% | HCC-2998 colon 32.6% | KM12 colon 25.8%

CC(C)OC(=O)c1ccc2n1CCCc1cnc(Nc3ccccc3)nc1-2
inactive: BT-549 breast 86.4% | MDA-MB-435 melanoma 42.7% | SW-620 colon 91% | MCF7 breast 65.4% | HCC-2998 colon 104% | KM12 colon 52.8%

Source: PubChem BioAssay (NCI)
